KB-3-1 cytotox – qHTS assay for MDR1-selective chemotherapeutics: Primary screen using the parental adenocarcinoma cell KB-3-1; KB-3-1 viability, CellTiter-Glo ATP luminescence, 72 h; hit rate 1.4% among 400,000; Potency, µM (doses to about 46.1 µM), hits mostly cytotoxic; AID 1347075, 2019; further: nearly all actives have a fitted effect of over 60% in size
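Luminescent ATP read-out (CellTiter-Glo) measures survival of drug-naive KB-3-1 cells after 72 h compound exposure at 37 °C. Titration series was screened from lowest to highest concentration, with DMSO vehicle plates as background controls.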
HT1080-NT tox – qHTS for induction of synthetic lethality in tumor cells producing 2HG: qHTS for the HT-1080-NT fibrosarcoma cell line; AID 686970, 2013; Potency, µM (series often up to 46.1 µM), for inactives: top-dose activity, negative = less viability, most hits filed as cytotoxic; HT-1080-NT fibrosarcoma viability, CellTiter-Glo ATP luminescence, 48 h; hit rate 1.6% among 360,000;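 further: NT is the 2HG producing partner of a matched IDH1 knockdown line; 0% = DMSO-treated cells and -100% = media-only wells without cells; nearly all actives have a fitted effect of over 55% in size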
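A 48-hour cytotoxicity screen used HT-1080-NT cells plated 2 hours before compound delivery. ATP-based CellTiter-Glo luminescence measured viability, normalized to DMSO and no-cell controls.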
DT40 TDP1 no CPT – qHTS for Inhibitors of human tyrosyl-DNA phosphodiesterase 1 (TDP1): qHTS in cells in absence of CPT. DT40 Tdp1-/- hTDP1 cells, no CPT, ATP luminescence, 48 h. Potency, µM (titrated, usually from 46.2 µM), for the others: top-dose activity change, negative = growth inhibition, most hits filed as inhibitors. hit rate 15% among 420,000. AID 686978, 2013; further: nearly all actives have a fitted effect of over 55% in size
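Cells were dispensed at 400 per well, compounds added by pin tool, plates incubated ≥48 hr at 37 °C, then CellTiter-Glo added for 30 min at room temperature before luminescence reading. Line: DT40 Tdp1-/- complemented with hTDP1; camptothecin omitted.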
HT1080 IDH1KD tx – qHTS for induction of synthetic lethality in tumor cells producing 2HG: qHTS for the HT-1080-IDH1KD cell line; HT-1080 IDH1 knockdown viability, ATP luminescence, 48 h; Potency, µM (series often up to 46.1 µM), for inactives: top-dose activity, negative = toxicity, usual class: cytotoxic; hit rate 2% among 360,000;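 further: 0% = DMSO wells and -100% = cell-free medium wells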
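Using the IDH1-knockdown HT-1080 line run in the same batch and compound series as the NT line, viability after 48 h at 37 °C was determined by CellTiter-Glo luminescence and expressed as % activity.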
DT40 TDP1 CPT – qHTS for Inhibitors of human tyrosyl-DNA phosphodiesterase 1 (TDP1): qHTS in cells in presence of CPT. hit rate 12% among 420,000. chicken DT40 Tdp1-/-;hTDP1 cells + 20 nM CPT, ATP luminescence, 48 h. Potency, µM (top dose mostly 46.2 µM), without a hit: at the top dose activity change, negative = growth inhibition, most hits filed as inhibitors; further: nearly all actives have a fitted effect of over 55% in size
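Chicken DT40 Tdp1-/- cells complemented with human TDP1, 400 cells/well, exposed to compounds plus 20 nM camptothecin for at least 48 h at 37 C; viability read as ATP content by CellTiter-Glo luminescence.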
KB-V1 MDR tox – qHTS assay for MDR1-selective chemotherapeutics: Primary screen using the drug-selected MDR subline cells KB-V1 | KB-V1 MDR cells viability, CellTiter-Glo, 72 h | Potency, µM (doses to about 46.1 µM), actives largely listed as cytotoxic | hit rate 3.4% among 400,000 | AID 1347076, 2019; further: nearly all actives have a fitted effect of over 60% in size
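KB-V1 cells (P-gp-expressing MDR subline of KB-3-1) in phenol-red-free DMEM with 10% FBS were exposed to library compounds over a concentration series for 72 h at 37 degrees C. Viability read by CellTiter-Glo luminescence; concentration-effect curves fitted after normalization.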
* = called active by the depositor; i = inactive; ? = inconclusive; · = no result given; [ ] = another dose, or the depositor's remark. Hits are enriched below; roughly 19% of the tested compounds scored in any of these assays. The call rests on the fitted dose curve; in most records, active means well fitted curve in the direction sought with a large enough effect; inconclusive means small, poorly fitted or top-dose-only effect, or another doubt; inactive means no such curve, though single readings can be large; an effect the other way counts as inactive or inconclusive. Unless noted, on the % scale 0 is the no-effect control and ±100 the full control effect; potency means the concentration at half of the fitted maximal effect.

SMILES	KB-3-1 cytotox	HT1080-NT tox	DT40 TDP1 no CPT	HT1080 IDH1KD tx	DT40 TDP1 CPT	KB-V1 MDR tox
COc1ccc(-c2c3c(=O)n(C)c(=O)n(C)c3cn2N2CCOCC2)cc1	i	-4%	?	-5%	-18%	i
O=C(Cn1nnc(-c2ccccc2Cl)n1)NCc1ccc2c(c1)OCO2	i	-7%	5%	-5%[9.24 µM]	-18%	i
CC(C)C[C@@H](CN1CCCC1CN1C(=S)NC[C@@H]1Cc1ccccc1)N1C[C@H](Cc2ccccc2)N(CCc2ccccc2)C1=S (stereo not given in full)	i	-2%	9.2µM*	-2%	?	i
COc1ccc(OCC(=O)NNC(=S)NC(=O)C2CC2)cc1	i	-9%	?	?	16µM*	i
CCC(C)N(CC(=O)Nc1cccc(C)c1C)C(=O)CCl (stereo not given)	?	1.6µM*	2.3µM*	1µM*	?	?
COc1ccc2c(c1)NC(c1ccc(N(C)C)cc1)c1cccn1-2 (stereo not given)	i	-11%	15µM*	-19%	?	?
CC(=O)c1cccc(NC(=O)Nc2cccs2)c1	i	-5%	?	-1%	16µM*	i
O=S(=O)(c1ccc(Cl)cc1)n1ccc(-c2cccc(OCc3c(F)cccc3Cl)c2)n1	i	9%	?	-1%	-29%	i
Cc1ccc(N(CC(=O)NC(C)C)C(=O)CCC(=O)Nc2ccccn2)c(C)c1	i	1%	-1%	5%	-4%	?
N#CC1(c2ccc(NC(=O)c3ccccc3F)cc2)CCCC1	?	-7%	?	-6%	?	23µM*
COc1ccc2c(c1)c1c(n2C(C)=O)C(OC(C)=O)=NCC1	i	7%	?	0%	?	?
COc1ccc(OC)c(S(=O)(=O)N2CCN(c3ccccc3)CC2)c1	i	10%	5%	7%	11%	i
CCOc1ccc(/C=N/NC(=O)c2cc(-c3ccccc3)nc3ccccc23)cc1O	i	3%	?	0%	?	i
Cc1ccc(S(=O)(=O)N2CCCC(C(=O)NC3CCCC3)C2)cc1Cl (stereo not given)	?	-9%	?	-3%	?	13µM*
Cc1ccc(-n2nnnc2SCC(=O)NCC2(N3CCOCC3)CCCCC2)c(C)c1	i	4%	16µM*	-3%	?	21µM*
Cc1ccc(NC(=O)c2cc3c(Cl)nc4ccc(C)cc4c3s2)c(Cl)c1	i	·	?	·	0%	i
CCOc1ccc(C2CC(=O)c3c([nH]c(C(=O)OC)c3C)C2)cc1OC (stereo not given)	i	?	-27%	?	-1%	?
Cc1ccc2occ(/C=N/NC(N)=S)c(=O)c2c1	i	-4%	26µM*	3%	?	i
COc1ccc(-c2nc(CN3CCN(c4ncnc5ccccc45)CC3)c(C)o2)c(OC)c1	?	-16%	5.8µM*	-23%	8.2µM*	i
COCCCn1c(=N)c(C(=O)NCc2cccnc2)cc2c(=O)n3cc(C)ccc3nc21	i	·	3%	·	1%	?
CCC(C)(C)n1nnnc1CN1CCN(C(c2ccccc2)c2ccccc2)CC1	i	?	21µM*	-3%	?	?
COc1cc(CNc2ccccc2SC)cc(OC)c1OC	i	-30%	21µM*	?	21µM*	?
C=CCn1c(NCc2ccc(OC)cc2O)nc2ccccc21	i	5%	?	-8%	?	i
COc1cc(NC(=O)c2c(-c3ccccc3Cl)noc2C)c2ncccc2c1	i	25%	16µM*	16%	16µM*	i
Cc1ccc2c(/C=C/c3c[nH]c4ccccc34)ccnc2c1C	16µM*	·	-103%	·	-125%	7.3µM*
SMILES	KB-3-1 cytotox	HT1080-NT tox	DT40 TDP1 no CPT	HT1080 IDH1KD tx	DT40 TDP1 CPT	KB-V1 MDR tox
Cc1cc(C)cc(NCc2ccncc2)c1	i	-8%	2%	-1%	-1%	i
O=C(NCCc1ccc(Cl)cc1)C1CCC(CNc2c(N3CCCCC3)c(=O)c2=O)CC1 (stereo not given)	i	-3%	?	5%	?	i
CCc1nc2ccccc2c(=O)n1NC(=O)c1c(O)c2ccccc2n(CC)c1=O	?	-10%	?	2%	?	8.2µM*
Cc1cccc(CNC(=O)c2cnn(-c3ncc(C)c(-c4ccc(F)cc4)n3)c2C)n1	·	·	-25%	·	-2%[9.04 µM]	·
CN1/C(=C\C(=O)C[n+]2ccc(C(=O)c3ccccc3)cc2)C(C)(C)c2ccccc21	i	-28%	1.2µM*	?	0.82µM*	?
Cc1ccc(S(=O)(=O)N2CCC(C(=O)Nc3ccc(C(C)C)cc3)CC2)cc1	?	-8%[9.24 µM]	15µM*	-3%	23µM*	i
O=C(C1CCCCC1)N1C[C@H](O)[C@@H](n2cc(C3CC3)nn2)C[C@@H]1c1ccccc1	i	6%	0%	0%	-12%	i
COc1cc(F)c(C(=O)NC(C)(C)CO)cc1OC	i	·	·	·	·	i
Cc1cccc(C)c1NC(=S)NCCSc1ccc(Cl)cc1	?	-13%	?	-10%	?	?
C[C@H]1CN=C(Nc2ccccc2)N1CCc1ccc(F)cc1	i	-3%	?	-3%	-23%	i
CC1CC(=O)N(c2ccc(NCCc3ccccc3)c([N+](=O)[O-])c2)C1=O (stereo not given)	i	5%	-5%	-2%	4%	i
CS(=O)(=O)N1CCc2cc(C(=O)Nc3ccc(Cl)cc3)ccc21	i	-10%	?	-10%	-2%	i
COCCOc1cc(NC(=O)c2cccc(OC)c2)c(Cl)cc1Cl	i	8%	?	-3%	-7%	?
CC(C)CNC(=O)C(=O)NCC1OCCN1S(=O)(=O)c1cccs1 (stereo not given)	i	-1%	4%	1%	-3%	i
Cc1c(Br)cccc1NC(=O)C1(C)CCN1Cc1ccccc1OC(F)F (stereo not given)	i	?	?	?	26µM*	i

Screening results: PubChem, National Center for Advancing Translational Sciences (NCATS)
